Most compounds without a hit are left out; they make up all but 11% or so of the library.
BAZ2B inh = inhibitors of human BAZ2B bromodomain; Q9UIF8; AlphaScreen BAZ2B-H3K14Ac peptide displacement; Potency, µM (highest dose often 114 µM), for the others: at the highest dose activity change, negative = inhibition, actives largely listed as inhibitors; hit rate 4.4% among 360,000; AID 504333; also: % is scaled to controls: 0 for no effect and ±100 for the full control effect; nearly all actives have a fitted effect of over 60% in size
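Protein-peptide AlphaScreen: BAZ2B 50 nM, b-H3K14Ac 50 nM, 1x PBS pH 7.4 + 0.01% Tween-20. Preincubation 30 min RT; cpd 30 min RT (top 110 uM); beads 20 min RT, light-protected.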
HP1b chromo inh = HP1-beta chromodomain-methylated histone interaction inhibition; P83916; AlphaScreen HP1-beta / biotin-H3K9me3 peptide binding; Potency, µM (titrated, usually from 114 µM), inactives show at the top dose activity change, negative = inhibition, usual class: inhibitors; hit rate 0.56% among 390,000; AID 540317; also: nearly all actives have a fitted effect of over 70% in size
Target sequence (P83916 whole entry, looked up): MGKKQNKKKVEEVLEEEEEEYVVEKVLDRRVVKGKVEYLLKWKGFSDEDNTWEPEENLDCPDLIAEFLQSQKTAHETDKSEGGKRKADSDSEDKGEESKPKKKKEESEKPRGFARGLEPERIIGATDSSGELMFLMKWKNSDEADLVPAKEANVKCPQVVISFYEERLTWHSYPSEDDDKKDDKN
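HP1-beta protein (50 nM final) preincubated 30 min at room temperature with biotinylated H3(1-18)K9me3 peptide (50 nM) in PBS pH 7.4, 0.01% Tween-20, then compound added for 30 min. AlphaScreen streptavidin donor/nickel chelate acceptor beads (10 ug/mL final), 30 min dark, luminescence read.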
JMJD2A Tudor = JMJD2A Tudor domain (human) inhibition; AID 504339; Potency, µM (titrated, usually from 114 µM), without a hit: at the highest dose activity change, negative = inhibition, hits mostly inhibitors; O75164; hit rate 4.4% among 390,000; AlphaScreen JMJD2A-Tudor / H3K4me3 peptide binding; also: % is scaled to controls: 0 for no effect and ±100 for the full control effect; nearly all actives have a fitted effect of over 50% in size
L3MBTL1 inh = blocks human L3MBTL1; Q9Y468; AlphaScreen L3MBTL1–H3K9me1 peptide binding; Potency, µM (series often up to 57.1 µM), for the others: at the top dose activity, negative = inhibition, usual class: inhibitors; hit rate 0.66% among 230,000; AID 485360; also: % is scaled to controls: 0 for no effect and ±100 for the full control effect; nearly all actives have a fitted effect of over 60% in size
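First, the protein-peptide complex forms for 30 min at room temperature (L3MBTL1 50 nM, biotinylated H3K9me1 peptide 75 nM). Next, compounds are pin-transferred and incubated 30 min. Finally, AlphaScreen beads are added and read after 30 min.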
G9a block = inhibitors of human histone lysine methyltransferase G9a | Q96KQ7 | G9a H3K9 monomethylation, AlphaScreen, 2 h | Potency, µM (titrated, usually from 102 µM), for inactives: top-dose activity, negative = inhibition, most hits filed as inhibitors | hit rate 8.8% among 350,000; also: % is scaled to controls: 0 for no effect and ±100 for the full control effect; nearly all actives have a fitted effect of over 75% in size
Target sequence (Q96KQ7 913-1193 limits assumed): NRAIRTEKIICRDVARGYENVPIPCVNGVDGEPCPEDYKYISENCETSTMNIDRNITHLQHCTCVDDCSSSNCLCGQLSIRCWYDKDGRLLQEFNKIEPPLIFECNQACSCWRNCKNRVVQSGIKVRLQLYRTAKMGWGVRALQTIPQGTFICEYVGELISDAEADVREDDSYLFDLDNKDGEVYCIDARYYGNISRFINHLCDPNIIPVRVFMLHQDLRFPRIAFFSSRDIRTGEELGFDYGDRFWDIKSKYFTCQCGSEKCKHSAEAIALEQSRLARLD
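Quantitative HTS format: methyltransferase activity on a biotin-tagged H3K9 peptide is measured by AlphaScreen, using a rabbit anti-monomethyl-H3K9 antibody with streptavidin donor and anti-IgG acceptor beads. Final levels are 20 nM enzyme, 500 nM peptide, 20 uM SAM; 2 h RT.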
Starred values were filed as active, the others as inactive; ? = inconclusive; · = not tested or not shown; [ ] = remark or other dose. Calls follow the shape of the dose curve; as a rule, active = well fitted inhibition curve with a large enough effect; inconclusive = small, poorly fitted or top-dose-only effect; inactive = no such curve, though single readings can be large or run the other way. Potency is read from the fitted curve at half-maximal effect.

SMILES | BAZ2B inh | HP1b chromo inh | JMJD2A Tudor | L3MBTL1 inh | G9a block
CCN(CC)CCN(C(=O)c1ccc(S(=O)(=O)N2CCCCC2)cc1)c1nc2cc3c(cc2s1)OCO3 | ? | -8% | ? | -13% | 50µM*
Cc1ccc2[nH]cc(C(=O)CN3CCN(c4ccccn4)CC3)c2c1 | -2% | 18% | -6% | 5% | 50µM*
COc1ccccc1CCC(=O)Nc1cccc(S(=O)(=O)N2CCCC2)c1 | -11% | 20% | -17% | · | 17%
COc1ccc(C2NC(=O)C(C#N)=C(S)N2c2ccc(C)cc2)cc1OC (stereo not given) | -31% | 11% | -21% | 0% | 45µM*
COc1ccc(N2CC(C(=O)N3CCCC(C)C3)CC2=O)cc1 (stereo not given) | 5% | 29% | 2% | · | -7%
O=C(Nc1ccccc1Cl)c1ccc(F)c(S(=O)(=O)NCc2ccc(Cl)c(Cl)c2)c1 | 10% | 28% | -8% | · | 3%[59 µM]
CCC(C)Nc1ccc(NC(C)CC)cc1 (stereo not given) | 35µM* | ? | 40µM* | ? | 2%[0.501 µM]
O=C(COc1ccc(F)cc1)Nc1cc(Cl)ccc1-n1cncn1 | 9% | 12% | -11% | 9% | 56µM*
Cc1cc(C)c(-c2n[nH]c3c2C(c2ccccc2F)N(Cc2ccco2)C3=O)c(O)c1 (stereo not given) | ? | 19% | -31% | · | 28%[59 µM]
Cc1ccc(-n2c(-c3ccncc3)n[nH]c2=S)c(C)c1 | -14% | 32% | 18µM* | 0% | ·
Cc1ccc(/C=N/NC(=O)c2cc(-c3ccncc3)nc3ccccc23)o1 | ? | 27% | -34% | · | 45µM*
O=C1Nc2c(c(=O)[nH]c(=O)n2-c2ccc(F)cc2)C1(NS(=O)(=O)c1ccc(Cl)cc1)C(F)(F)F (stereo not given) | -3% | 22% | -4% | · | 4%[59 µM]
COc1ccccc1C(CNC(=O)CN1C(=O)NC(C)(c2ccc3ccccc3c2)C1=O)N1CCCC1 (stereo not given) | · | 24% | -23% | · | ·
O=C(O)c1cccc(N2C(=O)c3ccc4c5c(ccc(c35)C2=O)C(=O)N(c2cccc(C(=O)O)c2)C4=O)c1 | ? | 1% | -28% | · | 13%[12.7 µM]
Nc1nonc1-c1nc2ccccc2n1CC(=O)N/N=C/c1ccc(-c2cccc(C(=O)O)c2)o1 | 20µM* | 50µM* | 40µM* | ? | 7.9µM*
Cc1ccccc1Cn1cnc2nc3c(cc2c1=O)CC(C)CC3 (stereo not given) | 15% | 52%[57 µM] | -3% | · | 4%[59 µM]
CCOc1ccc2ncc(C(=O)c3ccc(OC)cc3)c(N3CCN(CC)CC3)c2c1 | ? | 12% | -33% | -24% | 45µM*
COc1ccc(/C=C/C(=O)NCC(=O)N2CCC(N(C)CCN3CCOCC3)CC2)cc1OC | 50µM* | ? | ? | · | 7.9µM*
CC1CCN(C(CNS(=O)(=O)c2ccccc2)c2ccccc2)CC1 (stereo not given) | -1% | 13% | -14% | -9% | -16%[2.33 µM]
Cc1ccc(OCC(=O)Nc2ccc3nc(SCC(N)=O)sc3c2)cc1 | -2% | 17% | -9% | · | 1%[59 µM]
COc1ccc(NC(=S)NNC(=O)COc2ccc(Cl)cc2Cl)cc1 | -30% | -26% | ? | -4% | 20µM*
Cc1ccc(CN2CCN(/N=C/c3ccc(C(=O)O)cc3)CC2)cc1 | -7% | 6% | -19% | -11% | 7.9µM*
CC(=O)N1CCN(c2ccc(NCc3cccs3)cc2)CC1 | ? | -32% | -20%[11.4 µM] | -1%[11.4 µM] | 6.3µM*
COc1ccc(C)cc1NC(=O)c1cc(C2CC2)nc2c1c(C)nn2C1CCS(=O)(=O)C1 (stereo not given) | · | 21% | -14% | · | ·
O=C(NCC1CCCO1)C(c1cccs1)N(Cc1ccccc1)C(=O)c1ccc(-c2ccccc2)[nH]1 (stereo not given) | ? | ? | ? | -21% | ?
O=C(O)C1CSC2(CCN(Cc3ccccc3)CC2)N1 (stereo not given) | 56µM* | ? | 10µM* | 43% | 7.1µM*
C/C(=N\Nc1ccccc1[N+](=O)[O-])c1ccc(N2CCOCC2)cc1 | 1µM* | 10µM* | ? | -24% | -27%
O=C(CC(NCCc1ccccc1)C(=O)O)Nc1ccc(O)cc1 (stereo not given) | ? | · | · | · | 22µM*
CCOCCCN(C(=O)CCC(=O)Nc1cc(C)on1)C(C(=O)NC(C)(C)C)c1ccccc1Cl (stereo not given) | 12% | 8% | 2% | · | 7%[59 µM]

Assay outcomes: PubChem, National Center for Advancing Translational Sciences (NCATS)
